Assay outcomes (PubChem)
Compounds with a hit are over-represented: about 6.8% of the library has one in this group of screens.
Pf Dd2 growth: inhibitors of Plasmodium falciparum Dd2 growth; AID 1159554; activity change, % at 10 µM; P. falciparum Dd2 growth, SYBR Green, 72 h; active compounds read low; actives 2.3% (n = 94,000); in the data active means activity change below about -80%; inconclusive means no clear call, values can overlap the other calls
C diff HTS: C. difficile growth inhibition; Clostridium difficile clinical isolate growth, OD600, 24 h; active compounds read low; growth activity, negative = inhibition, % at 16 µg/mL (by protocol); actives 0.25% (n = 86,000); AID 1259249;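 active means mean growth activity at or below -80% and every replicate also at or below -80%; inconclusive means mean at or below -80% but some replicate above -80%; inactive means mean growth activity above -80%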;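 further: 0% = DMSO wells and -100% = levofloxacin 16 µg/mL wells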
T cruzi growth-1: blocks T. cruzi growth in NIH3T3 culture. T. cruzi beta-gal in NIH3T3, GalScreen luminescence, 90 h. inhibition, % at 8.34 µM. actives 5.9% (n = 77,000). AID 624255;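 active means mean inhibition above about 93%, with at least 55% of replicates each passing it, limit read from the data, passing the limit was not always enough; inconclusive means only one of those two conditions holds; inactive means neither condition holds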
T cruzi growth-2: Trypanosoma cruzi proliferation inhibition | shares compounds with T cruzi growth-1 | T. cruzi beta-gal in NIH3T3, GalScreen luminescence, 90 h | inhibition, % at 8.35 µM | actives 72% (n = 5,600);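 active means mean replicate inhibition above about 95% and at least 55% of replicates individually reaching it, limit read from the data; inconclusive means only one of the two criteria is met; inactive means neither criterion is met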
T cruzi growth-3: inhibitors of T. cruzi proliferation. actives 21% (n = 5,600). shares compounds with T cruzi growth-1. inhibition, % at 2.09 µM. T. cruzi beta-gal in NIH3T3, GalScreen luminescence, 90 h. AID 651740;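 active means mean inhibition above about 95%, with at least 55% of replicates also reaching it, limit read from the data; inconclusive means meets just one of the two conditions; inactive means meets neither condition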;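 further: plate controls were neutral control median for no effect and positive control median for full effect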
NIH3T3 tox: kills mouse NIH/3T3 fibroblasts; cytotoxicity (signal decrease), % at 8.35 µM; AID 651742; NIH/3T3 viability, CellTiter-Glo ATP luminescence, 90 h; actives 14% (n = 5,600); shares compounds with T cruzi growth-1;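 active means mean signal decrease across replicates above about 35% based on untreated-well scatter, with enough replicates individually passing, limit read from the data; inconclusive means no rule stated though some were filed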;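 further: 0% = median of neutral control wells and 100% = median of positive control wells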
NIH3T3 tox 2: NIH/3T3 (mouse) viability loss; NIH/3T3 viability, CellTiter-Glo ATP luminescence, 90 h; AID 651744; actives 56% (n = 5,600); inhibition, % at 24.9 µM; shares compounds with T cruzi growth-1;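 active means mean loss of cell viability signal at or above a set limit, and enough replicates individually reaching it; inconclusive means meets only the mean limit or only the replicate share; inactive means meets neither condition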;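 further: 0% = median of neutral control wells and 100% = median of positive control wells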
Starred values were filed as active, the others as inactive; ? = inconclusive; . = not tested or not shown.

SMILES | Pf Dd2 growth | C diff HTS | T cruzi growth-1 | T cruzi growth-2 | T cruzi growth-3 | NIH3T3 tox | NIH3T3 tox 2
COc1ccc(C#Cc2ccc3c(c2)O[C@H](CN(C)C(=O)NC2CCCCC2)[C@@H](C)CN([C@@H](C)CO)S3(=O)=O)cc1 | -70 | -8 | ? | 109* | 107* | 8 | 64*
CO[C@@H]1CN(C)C(=O)c2ccc(NC(=O)c3cc(C)on3)cc2OC[C@@H](C)N(S(=O)(=O)c2cccc(Cl)c2)C[C@H]1C | 59 | 7 | 28 | . | . | . | .
C[C@H](CO)N1C[C@H](C)[C@H](CN(C)S(=O)(=O)c2ccccc2)Oc2cc(-c3cccc(F)c3)ccc2S1(=O)=O | -56 | 6 | 120* | 97* | 100* | 19 | 34*
CO[C@@H]1CN(C)C(=O)c2ccc(NC(=O)c3ccc(F)cc3)cc2OC[C@@H](C)N(C(=O)CN(C)C)C[C@@H]1C | . | . | 19 | . | . | . | .
COCC(=O)NC[C@@H]1CC[C@@H]2[C@@H](CN2S(=O)(=O)c2ccccc2[N+](=O)[O-])O1 | 1 | -5 | . | . | . | . | .
C[C@@H]1CN([C@@H](C)CO)C(=O)c2cc(C#CC3CCCCC3)cnc2O[C@H]1CN(C)Cc1ccncc1 | -19 | . | 18 | . | . | . | .
CC(=O)N1CCCCN2[C@@H](CO)[C@@H](c3ccc(-c4ccccc4)cc3)[C@@H]2C1 | -6 | -14 | 85 | . | . | . | .
CO[C@H](CN(C)C(=O)C1CC1)[C@@H](C)CN(C(=O)Nc1ccc(C(F)(F)F)cc1)[C@@H](C)CO | -1 | . | 37 | . | . | . | .
C[C@@H]1CN([C@H](C)CO)C(=O)Cc2cc(NS(=O)(=O)c3cn(C)cn3)ccc2O[C@H]1CN(C)C(=O)Nc1ccc(C(F)(F)F)cc1 | 0 | -5 | -19 | . | . | . | .
C[C@@H]1CN([C@@H](C)CO)S(=O)(=O)c2ccc(Br)cc2O[C@H]1CN(C)S(=O)(=O)c1cccc(F)c1 | -1 | 8 | 107* | 111* | 30 | 28 | 68*
COc1ccc(NC(=O)N(C)C[C@@H]2OCCCC[C@@H](C)Oc3ccc(NC(=O)C4CCCCC4)cc3C(=O)N([C@H](C)CO)C[C@@H]2C)cc1 | -60 | 2 | 52 | . | . | . | .
COc1ccc(-c2ccc3c(c2)[C@@H]2[C@@H](CCN2C(=O)c2ccncc2)[C@@H](CO)N3C)cc1 | 0 | -2 | 98* | 101* | 84 | 9 | 15
CCC(=O)N1CCCCN2[C@@H](CO)[C@@H](c3ccc(-c4cccnc4)cc3)[C@@H]2C1 | 8 | -3 | 96* | 90 | 86 | -7 | -24
C[C@@H]1CN([C@@H](C)CO)C(=O)Cc2cc(N(C)C)ccc2O[C@H]1CN(C)S(=O)(=O)c1ccccc1 | 2 | -1 | 15 | . | . | . | .
O=C(Nc1cc(Br)ccc1C(=O)NCc1cccc(O)c1)c1ccccc1 | . | -2 | . | . | . | . | .
COc1ccc(NC(=O)N(C)C[C@@H]2Oc3ncc(-c4ccc(OC)cc4)cc3C(=O)N([C@H](C)CO)C[C@@H]2C)cc1 | -3 | . | 50 | . | . | . | .
CN1c2ccc(-c3cccc(C#N)c3)cc2[C@H]2[C@H](CCN2S(=O)(=O)c2ccccc2)[C@H]1CO | 5 | 6 | 101* | 108* | 82 | 19 | 26*
N#C[C@H]1[C@@H](c2ccc(C#CC3CC3)cc2)[C@@H](CO)N1C(=O)Nc1ccc(F)cc1 | 33 | -1 | 34 | . | . | . | .
COc1ccc(NC(=O)Nc2ccc3c(c2)CC(=O)N([C@H](C)CO)C[C@@H](C)[C@@H](CN(C)Cc2ccc(C(=O)Nc4ccccc4N)cc2)O3)cc1 | -68 | 5 | . | . | . | . | .
NCC[C@H]1CC[C@H](NS(=O)(=O)c2ccc(Cl)cc2)[C@@H](CO)O1 | 2 | . | -19 | . | . | . | .
C[C@@H]1CN([C@H](C)CO)C(=O)c2cc(-c3cncnc3)cnc2O[C@H]1CN(C)C(=O)c1ccccc1F | 16 | -3 | 84 | . | . | . | .
O=S(=O)(Cc1ccccc1)N1CCCCN2[C@H](C1)[C@@H](c1ccc(-c3ccccc3)cc1)[C@@H]2CO | -18 | -10 | 115* | 101* | 89 | 22 | 96*
